VDR inh: blocks the human vitamin D receptor; Potency, µM, for inactives: max response, negative = inhibition, hits mostly inhibitors; VDR-SRC2-3 peptide fluorescence polarization, 2 h; hit rate 0.93% among 400,000; AID 504847; also: potency is read from the fitted curve at half-maximal effect; % is scaled to controls: 0 for no effect and ±100 for the full control effect
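Fluorescence polarization assay of small-molecule disruption of VDR binding to coregulator peptide SRC2-3. Compounds and controls pin-transferred, then read after 2 h incubation at ambient room temperature.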
GCN5L2 inh-1: blocks human GCN5L2 histone acetyltransferase | hit rate 0.21% among 390,000 | AID 504327 | Potency, µM (doses to about 58.9 µM), without a hit: at the top dose activity change, negative = inhibition, most hits filed as inhibitors | GCN5L2 HAT assay, ThioGlo1 CoA-SH fluorescence; also: potency is read from the fitted curve at half-maximal effect; % is scaled to controls: 0 for no effect and ±100 for the full control effect
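ThioGlo1-coupled HAT assay: 20nM GCN5L2, 70uM acetyl-CoA, 75uM H3(1-25) peptide, pH 7.5. Fluorescence read at 340/540nm at start and after 20 min at room temperature.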
PLK1 PBD inh: blocks phosphopeptide binding to human PLK1 polo-box domain | P53350 | Plk1 PBD binding of FITC phosphopeptide, fluorescence polarization | Potency, µM, for inactives: max response, negative = inhibition, usual class: inhibitors | hit rate 2.8% among 360,000; also: potency is read from the fitted curve at half-maximal effect; series mostly up to about 57 µM; % is scaled to controls: 0 for no effect and ±100 for the full control effect; nearly all actives have a fitted effect of over 65% in size
Target sequence (P53350 whole entry, looked up, the tested form may be a part): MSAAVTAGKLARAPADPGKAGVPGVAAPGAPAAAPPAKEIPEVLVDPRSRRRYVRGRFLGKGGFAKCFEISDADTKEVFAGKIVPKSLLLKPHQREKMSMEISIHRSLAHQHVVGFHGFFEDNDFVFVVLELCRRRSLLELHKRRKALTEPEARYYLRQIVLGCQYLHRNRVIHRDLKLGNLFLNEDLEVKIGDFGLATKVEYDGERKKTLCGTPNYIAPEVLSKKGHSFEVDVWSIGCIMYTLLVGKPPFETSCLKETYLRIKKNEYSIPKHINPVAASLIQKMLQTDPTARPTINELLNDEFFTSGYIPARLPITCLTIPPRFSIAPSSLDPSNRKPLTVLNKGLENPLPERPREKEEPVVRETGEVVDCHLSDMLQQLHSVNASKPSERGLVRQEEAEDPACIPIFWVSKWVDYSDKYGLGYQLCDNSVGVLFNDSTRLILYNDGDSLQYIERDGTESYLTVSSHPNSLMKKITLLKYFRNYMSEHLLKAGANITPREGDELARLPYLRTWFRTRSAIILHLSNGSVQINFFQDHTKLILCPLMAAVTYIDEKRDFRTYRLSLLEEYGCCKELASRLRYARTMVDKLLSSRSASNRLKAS
ALOX12 inh: inhibitors of human 12S-lipoxygenase ALOX12 | P18054 | purified 12hLO, xylenol orange hydroperoxide absorbance | Potency, µM (highest dose often 108 µM), inactives show at the highest dose activity change, negative = inhibition, usual class: inhibitors | hit rate 1.1% among 580,000; also: potency is read from the fitted curve at half-maximal effect; % is scaled to controls: 0 for no effect and ±100 for the full control effect
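Purified human 12hLO (150 nM final) in 25 mM Hepes, 0.01% Triton X-100, pH 7.0 was preincubated 15 min at room temperature with compound. Then 40 uM arachidonic acid was added, 30 min. Hydroperoxide was read by Fe-XO absorbance ratio 573/405 nm.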
GCN5L2 inh-2: human KAT2A HAT inhibition, hit confirmation. shares compounds with GCN5L2 inh-1. hit rate 70% among 140. Potency, µM, hits mostly inhibitors. GCN5L2 HAT, ThioGlo1 CoA fluorescence, 20 min
An asterisk follows results filed as active; i = inactive; ? = inconclusive; nt = no result given; [ ] = another dose, or the depositor's remark. In the library only some 3% were active in any assay of this set; here they are far more common. Calls follow the shape of the dose curve; as a rule, active = well fitted curve in the direction sought with a large enough effect; inconclusive = small, poorly fitted or top-dose-only effect, or another doubt; inactive = no such curve, though single readings can be large; an effect the other way counts as inactive or inconclusive.

SMILES	VDR inh	GCN5L2 inh-1	PLK1 PBD inh	ALOX12 inh	others
CCCCNC(=O)COC(=O)c1c2c(nc3ccccc13)/C(=C/c1cccs1)CC2	-16.8%	-19.3%	-10.4%	-17.2%
CCOc1cc(/C=C2\CCCc3c2nc2ccccc2c3C(=O)O)ccc1OC	-22.3%	25.1µM*	2.99µM*	?	GCN5L2 inh-2=?
CC1(C)CC(=O)c2cc(-c3nc(-c4ccc(Cl)cc4)cs3)c(=O)[nH]c2C1	-15.1%	2.2%	nt	-17.8%
Cc1ccc(C2CCCN2S(=O)(=O)c2ccccc2)cc1 (stereo not given)	nt	nt	nt	8.7%
C=CCNC(=O)NC(=O)CN(C)C(C)c1ccccc1OC (stereo not given)	nt	nt	nt	25.5%
CC1CCCCN1CCCNc1nc(-c2ccncc2)nc2ccccc12 (stereo not given)	nt	nt	nt	-18.0%
CN(C)C(=O)c1cc(Cl)ccc1F	nt	nt	nt	0.7%
O=C(O)c1ccc(-n2cccc2/C=C2/NC(=O)N(c3cccc(Cl)c3)C2=O)cc1	-28.6%	?	26.7µM*	?	GCN5L2 inh-2=?
Cc1nn(-c2ccccc2)c(OC(=O)C(C)C)c1Sc1ccc(Cl)cc1	89.1µM*	2.8%	nt	?
CCc1cc2c(SCC#N)ncnc2s1	5.4%	-7.0%	26.7µM*	-2.7%
CC(=O)c1ccc(OCC(O)COc2ccc(C(C)=O)cc2)cc1	7.5%	-8.7%	-1.0%	19.7%
Cc1oc2c(c1C(=O)NCc1cccnc1)CN(Cc1ccc(F)cc1)CC2	nt	nt	nt	9.2%
COC(=O)c1scc2c(=O)cc(C(F)(F)F)[nH]c12	-13.8%	22.4µM*	nt	9.7%	GCN5L2 inh-2=36.3*
COCCCn1c(=S)[nH]c2ccc(N3CCOCC3)cc2c1=O	5.6%	?	-1.9%	?	GCN5L2 inh-2=32.4*
COc1ccc2c(c1)cc(C(=O)Nc1cccc(Cl)c1)n2C	nt	nt	nt	-1.2%
Cc1nc2[nH]c(=S)[nH]c2cc1Br	-3.6%	?	?	12.6µM*
CC(=O)NNC(=S)NCc1ccc(C)cc1	nt	nt	nt	28.7%
Cc1ccc(N(C(=O)c2cccs2)C2C=CS(=O)(=O)C2)cc1C (stereo not given)	nt	nt	nt	-0.6%
N#C/C(=C/c1ccc(C(=O)O)cc1)C(=O)NCc1ccccc1	-23.0%	-8.8%	-1.2%	-14.4%
Cc1ccc(NC(=S)NNC(=S)Nc2ccc(C)cc2C)cc1	44.7µM*	0.0%	10.6µM*	35.5µM*
O=[N+]([O-])c1cccc(/C=N/OCc2c(F)cccc2Cl)c1	nt	nt	nt	1.4%
COc1cccc2ccc(N3CCN(Cc4ccccc4)CC(O)C3)nc12 (stereo not given)	nt	nt	nt	15.5%
Cc1cc2ccccc2n1CC(=O)N1CCN(CC(=O)NC2CC2)CC1	nt	nt	nt	4.2%
CCNC(=O)c1c(NC(=O)c2ccc(C)cc2)sc2c1CCCC2	nt	nt	nt	-27.2%
O=C(c1ccc(C(F)(F)F)cc1)N1CCN(C2CC2)CC1	nt	nt	nt	14.3%
SMILES	VDR inh	GCN5L2 inh-1	PLK1 PBD inh	ALOX12 inh	others
O=C(O)/C=C/c1cc(Br)c(-c2ccc(Cl)cc2Cl)o1	nt	nt	nt	39.8µM*
CC1(C)CC(=O)C=C(OC(=O)c2ccc(Cl)cc2)C1	16.2%	1.1%	11.9µM*	0.0%
Cc1ccc(-c2csc(Nc3ccc(O)c(C(=O)O)c3)n2)cc1	nt	nt	nt	35.5µM*
CN(CC(=O)NC(N)=O)Cc1ccc(F)c(F)c1	nt	nt	nt	31.6%
NC(=O)Cn1cnc2c(oc3nc(C4CCCCC4)c4c(c32)CCC4)c1=O	nt	nt	nt	-6.7%
CC(=O)c1ccc(-c2ccc(C(=O)O)o2)cc1	nt	nt	nt	-6.4%
COc1ccc(C(=O)/C=C/c2ccccc2Cl)cc1CSCC(=O)O	nt	nt	nt	-35.3%
CCS(=O)(=O)C1=NN2C(=N)/C(=C\c3ccc(OS(=O)(=O)c4ccccc4)cc3)C(=O)N=C2S1	50.1µM*	14.1µM*	21.2µM*	nt	GCN5L2 inh-2=10.2*
COc1cc(/C=C2\CCc3c2nc2ccccc2c3C(=O)O)cc(OC)c1OC	-26.5%	12.6µM*	16.8µM*	?	GCN5L2 inh-2=20.4*
CCSc1ccccc1C(=O)Nc1ccc(S(=O)(=O)NC(C)=O)cc1	8.8%	17.8µM*	-23.7%	?	GCN5L2 inh-2=?
CSS(=O)(=O)c1cccc2cccnc12	11.2µM*	8.91µM*	2.38µM*	?	GCN5L2 inh-2=5.76*
CCC1(c2ccc(Cl)cc2)NC(=S)N(c2ccccc2)N1 (stereo not given)	?	67.9%	?	15.8µM*
CCOc1ccccc1CN1CCC2(CCN(C(=O)Nc3ccccc3)CC2)Oc2ccccc21	nt	nt	nt	25.1µM*
O=C(O)Cc1sc(N/N=C\c2ccccc2)nc1-c1ccccc1	8.9%	-26.4%	11.9µM*	44.7µM*
COc1ccccc1-c1nnc(SCc2ccccn2)n1C	3.2%	2.6%	-8.0%	-26.9%
S=C1NC(c2ccccc2)N2C(=S)NC(c3ccccc3)N12 (stereo not given)	?	28.2µM*	?	15.8µM*
COc1ccc(-n2nc(C)c([C@@H]3C=C[C@@H](NCc4ccc(N(C)C)cc4)C3)c2C)cc1	nt	nt	nt	38.4%[176 µM]
CC(=O)Nc1ccc(C2=NN(c3ccccc3)C(c3ccccc3)C2)cc1 (stereo not given)	10.4%	?	?	-10.8%	GCN5L2 inh-2=36.3*
O=C(Cc1ccc(Cl)cc1Cl)Nc1cccc(S(=O)(=O)Nc2ccccc2F)c1	?	?	1.19µM*	?	GCN5L2 inh-2=?
Cc1cc(SCC(=O)NC(=O)NC(C)C)nc2ccccc12	nt	nt	nt	-3.8%
CC(C)C(=O)NC(Nc1cccc2ccccc12)C(Cl)(Cl)Cl (stereo not given)	nt	nt	nt	11.2µM*
CC(C)CNC(=O)C(=O)NCCCN1CCOCC1	-13.3%	-10.1%	21.2µM*	0.0%
Cc1ccc(NC(=S)NCc2ccc(Cl)cc2)c(C)c1	36.1%	0.4%	-23.8%	35.5µM*
O=C(CCl)N1CCCC1c1ccc2c(c1)OCCO2 (stereo not given)	?	1.2%	26.7µM*	-18.3%
Cc1ccc(S(=O)(=O)Oc2ccc(/C=C3/C(=N)N4C(=NC3=O)SN=C4S(C)(=O)=O)cc2)cc1	?	?	21.2µM*	?	GCN5L2 inh-2=10.2*
COc1ccc(S(=O)(=O)N2CCN(C(=O)c3cc4c(s3)CCC4)CC2)cc1	-15.6%	15.8µM*	?	?	GCN5L2 inh-2=18.2*
O=C(Nc1ccc2c(c1)CCC2)c1ccc(Cl)nc1	4.8%	-8.0%	-0.3%	-3.2%
CN1c2cc(C(=O)Nc3ccc(C(F)(F)F)cc3)ccc2C(=O)N2CCCCC21 (stereo not given)	nt	nt	nt	24.8%
O=C(COC(=O)c1ccccc1)Nc1ncc([N+](=O)[O-])s1	-24.9%	?	21.2µM*	39.8µM*	GCN5L2 inh-2=4.57*

Source: PubChem BioAssay (National Center for Advancing Translational Sciences (NCATS))
